# Laboratory results from PubChem BioAssay AID686978 (National Center for Advancing Translational Sciences (NCATS), 2013).
# Hit rate of the full screen: of about 420,000 compounds, about 64,000 (15%) were called active. Another 27% or so got no clear call; they are omitted. The call rests on the fitted dose curve; in most records, active means well fitted inhibition curve with a large enough effect; inconclusive means small, poorly fitted or top-dose-only effect; inactive means flat fitted curve, though single readings scatter. Only a sample is shown.
# Assay: qHTS for Inhibitors of human tyrosyl-DNA phosphodiesterase 1 (TDP1): qHTS in cells in absence of CPT; further: nearly all actives have a fitted effect of over 55% in size
# Settings: DT40 Tdp1-/- hTDP1 cells, no CPT, ATP luminescence, 48 h; activity change, negative = growth inhibition: at 46.2 µM (top of the series)
# How it was run: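 Seeded 400 DT40-hTDP1 cells/well (vehicle DMSO, no 20 nM CPT); pinned compounds; ≥48 hr at 37 °C; CellTiter-Glo luminescence as viability measure.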
# On the % scale 0 is the no-effect control and ±100 the full control effect; potency means the concentration at half of the fitted maximal effect.
Structure (SMILES),"activity change, negative = growth inhibition",Potency
CCOC(=O)c1cc(-c2sc(NC(=O)c3ccccc3)nc2C)n(CCO)n1,,6.51 µM (active)
O=C(NN1C(=O)C2C3C=CC(O3)C2C1=O)c1ccccc1 (stereo not drawn),6.73% (inactive),
CCOc1ccc(N(CC)S(=O)(=O)N2CCCC(C(=O)NCc3ccc(SC)cc3)C2)cc1 (stereo not drawn),,20.6 µM (active)
Cc1nc(C)c(C(=O)N(c2ccc(C)c(C)c2)C(C(=O)NCc2ccco2)c2ccccc2)s1 (stereo not drawn),-13% (inactive),
O=C(CSc1n[nH]c(=O)n1-c1ccccc1)Nc1ccccc1C(F)(F)F,10.9% (inactive),
CC(=O)c1cccc(NC(=S)N2CCCC2)c1,25.2% (inactive),
CC(C)n1c(-c2ccncc2)n[nH]c1=S,1.02% (inactive),
O=C(OCC(=O)N1CCCC1)c1ccco1,-7.97% (inactive),
CC(C)(C)c1ccc(SCCc2ccncc2)cc1,,16.4 µM (active)
CC[C@]12c3[nH]c4cc(CCC(=O)N(C)C)ccc4c3CCN1C(=O)[C@@H](CC(=O)NCc1ccco1)C[C@@H]2C(=O)N1CCN(C(=O)c2ccco2)CC1,-10.2% (inactive),
COc1cc(OC)c(C(=O)OCC(=O)N2CC(=O)Nc3ccccc32)cc1OC,12.3% (inactive),
CO[C@H]1O[C@@H]2O[C@@]3(C)CC[C@@H]4[C@@H](C)CC[C@@H]([C@H]1C)[C@@]24OO3,,0.891 µM (active)
CN=C1SC(CC(=O)Nc2ccc(C(=O)O)cc2)C(=O)N1C (stereo not drawn),-12% (inactive),
O=C(CSc1ncccn1)NCCc1ccccc1,-8.9% (inactive),
COc1ccc(NC(=O)CN(C)C(=O)CC2CCCCC2)cc1,2.34% (inactive),
Cc1ccc(C(=O)NCC(=O)O)s1,-2.07% (inactive),
CC(=O)N1C(=O)/C(=C2\SC(=S)N(NC(=O)c3ccc(O)cc3)C2=O)c2ccccc21,-6.31% (inactive),
Cc1ccc(Cc2nc(-c3cccc(C)c3)no2)cc1,-22.1% (inactive),
COc1ccccc1CN1CCCC(N2CCN(c3ccc(F)cc3)CC2)C1 (stereo not drawn),-13% (inactive),
Cc1ccc(NC(=O)COc2ccc(/C=C3/NC(=O)NC3=O)cc2)cc1,-8.92% (inactive),
Cc1cc(NS(=O)(=O)c2ccc(NC(=O)c3cccc(OC(F)F)c3)cc2)nc(C)n1,-6.76% (inactive),
Cc1ccc(OCCNC(=O)CN2C(=O)NC3(CCCC3)C2=O)cc1,-13.8% (inactive),
CC(C)(C)C(=O)Nc1ccc(-c2cn3cccnc3n2)cc1,-10.1% (inactive),
Cc1ccccc1Cn1nc(C)c(NC(=O)C(F)(F)F)c1C,9% (inactive),
COc1ccc(-c2nonc2NC(=O)c2oc3ccc(F)cc3c2C)cc1OC,-19.1% (inactive),
CCCCN(C)CCC(=O)Nc1ccc(Cl)cc1,-18% (inactive),

Structure (SMILES),"activity change, negative = growth inhibition",Potency
COc1ccc(-c2ccc3[nH]c4c(c3c2)CCN2C[C@H]3[C@H](C)ON(C)[C@H]3C[C@@H]42)cc1,,20.6 µM (active)
COCCCNC(=O)Cn1cc(C(=O)C2CC2)c2ccccc21,-8.41% (inactive),
Cc1cccc(N(Cc2ccccc2)C(=O)c2cc(S(=O)(=O)N3CCOCC3)ccc2F)c1,,18.4 µM (active)
COc1ccc(C(=O)Nc2ccccc2C(=O)N/N=C/c2ccc(O)c(OC)c2)cc1,,20.6 µM (active)
COc1ccc(S(=O)(=O)N2CCOC2CNC(=O)C(=O)NCc2ccncc2)cc1OC (stereo not drawn),-2.25% (inactive),
COC(=O)c1ccc(COc2ccc(/C=C/C(=O)c3ccc(OC)c(CSCC(=O)O)c3)cc2OC)cc1,-10.6% (inactive),
Cc1ccc(C(=O)Nc2ncccc2C)cc1S(=O)(=O)N1CCOCC1,3.18% (inactive),
C=CCn1c(-c2sc(-c3ccccc3)nc2C)n[nH]c1=S,,23.1 µM (active)
CC1(C)CC(=O)C2=C(C1)NCN(CCCN1CCOCC1)C2,-11.2% (inactive),
CC(=O)Nc1ccc(Nc2c3ccccc3nc3ccccc23)cc1,,0.0082 µM (active)
COc1cc(C(=O)NNC(=O)CN2C(=O)NC3(CCCC3)C2=O)cc(OC)c1OC,4.78% (inactive),
COc1ccc2c(c1)CCC/C2=N\OC(=O)c1ccccc1F,-24.6% (inactive),
NC(=O)c1nnsc1-c1ccc(-c2snnc2C(N)=O)cc1,1.83% (inactive),
N#CCSc1nn(-c2ccc(F)cc2)c(=S)s1,-15.7% (inactive),
COc1ccc(C2C(=O)N(C3CCCCC3)CC(=O)N2Cc2ccccc2Cl)cc1OC (stereo not drawn),-3.49% (inactive),
CCN1CCN(CCNC(=O)c2ccc3c(c2)NC(=O)/C(=C\c2cccc(Cl)c2)S3)CC1,,16.4 µM (active)
O=C1/C(=C/c2ccc3c(c2)OCO3)Oc2cc(OCC(=O)N3CC(O)C[C@H]3C(=O)O)ccc21 (stereo partly drawn),-0.893% (inactive),
Cc1ccccc1NC(=O)Cc1nc(COC(=O)c2ccc(C(F)(F)F)cc2)cs1,-18.3% (inactive),
COC1=C/C(=C/c2c(N)n3nc(CC(=O)N4CCOCC4)sc3nc2=O)C=CC1=O,-9.01% (inactive),
N#Cc1c(NCCO)ccc([N+](=O)[O-])c1NCCO,0.687% (inactive),
O=C(COC(=O)c1ccccc1O)NCc1ccco1,25.6% (inactive),
CSC1=NCCN1C(=O)Cc1cccc2ccccc12,8.2% (inactive),
Cc1c(C(=O)Nc2cccc(Cl)c2)cn2c(nc3ccccc32)c1C#N,,11.6 µM (active)
CCn1cc(C(=O)N2CC(C)CC(C)C2)c(=O)c2cc(S(=O)(=O)N3CCCC3)ccc21 (stereo not drawn),13.2% (inactive),
O=C(C1=C(O)C(=O)N(Cc2ccccc2)C1c1cccnc1)c1ccco1 (stereo not drawn),8.79% (inactive),
COC(=O)Cc1ccc(NC(=S)NCc2ccccc2)cc1,-29.3% (inactive),

Structure (SMILES),"activity change, negative = growth inhibition",Potency
CC(C)C(=O)OCC(=O)Nc1ccc2c(c1)CCC2,1.2% (inactive),
CC1CN(Cc2ccco2)C(=S)N(c2ccccc2)C1=O (stereo not drawn),-2.45% (inactive),
C=CCn1c(SCc2c(C)noc2C)nc2sc3c(c2c1=O)CCC(C)C3 (stereo not drawn),,16.4 µM (active)
CC(=O)OC1CCC2(C)C(=CCC3C4CC(=O)N(O)C(=O)C4(C)CCC32)C1 (stereo not drawn),,5.17 µM (active)
COCCCNC(=O)C1CCN(c2ccc(N3CCOCC3)nn2)CC1,0.0826% (inactive),
CCc1ccc(NC(=O)NC(C)c2ccc3c(c2)OCO3)cc1 (stereo not drawn),-4.68% (inactive),
CCOC(=O)C1=CC[C@@H](c2ccccc2)N(S(=O)(=O)c2ccc(C)cc2)[C@H]1c1ccc(CC)cc1,,16.4 µM (active)
CCCCN(CC)CCNC(=O)c1[nH]c(C)c(C(C)=O)c1C,1.12% (inactive),
Cc1cc2oc3ccc(NCCC4CCCN4C)cc3c(=O)c2cc1C (stereo not drawn),,16.4 µM (active)
O=C(c1ccccc1-c1ccccc1)N1CCOCC1,-4.8% (inactive),
Cc1ccc(C(=O)Nc2nnc(-c3ccncc3)s2)o1,-6.33% (inactive),
Cc1cc(-c2ccc(/C=N/n3cnnc3)o2)c([N+](=O)[O-])cc1C,-27.1% (inactive),
Cc1ccc(NC(=O)COC(=O)CN2CCCCCC2=O)c(C)c1,-13.6% (inactive),
Cc1cc(C)cc(C(=O)N2CCN=C2SCc2ccc([N+](=O)[O-])cc2)c1,-40.8% (inactive),
Cc1ccc(S(=O)(=O)Cc2cc(-c3ccc(Cl)cc3)no2)cc1,-6.77% (inactive),
C/C(N)=C(/C#N)C(=O)COC(=O)C1CCN(C(=O)c2ccc(Cl)cc2)CC1,-29.6% (inactive),
C[C@@H]1CN([C@@H](C)CO)C(=O)CCCn2cc(nn2)CO[C@H]1CN(C)S(=O)(=O)c1ccc(-n2cccn2)cc1,1.79% (inactive),
COC(=O)c1ccc(COC(=O)c2cnccn2)cc1,-6.17% (inactive),
CC1(C)Cc2c(sc3nc4n(c(=N)c23)CCCCC4)CO1,-24.4% (inactive),
O=C(Nc1ncc2c(n1)-c1ccccc1OC2)c1ccc(Cl)cc1,-18.8% (inactive),
Fc1ccc2nc(N3CCCCC3)sc2c1,3.23% (inactive),
CCCCC/C=C\C/C=C\CCCCCCCCCC(=O)O,6.04% [at 4.12 µM] (inactive),
CCN(Cc1ccncc1)C(=O)CCc1ccccc1,-10.6% (inactive),
CN(CCc1ccccn1)C(=O)CCC1CCCN(Cc2ccccc2OC(F)F)C1 (stereo not drawn),-10.5% (inactive),
O=C(CSc1nnc(CN2CCCC2)n1-c1ccc(F)cc1)c1ccc2c(c1)OCO2,,20.6 µM (active)
COc1ccc(OCC(=O)NN2Cc3ccccc3C2=N)cc1,-4.78% (inactive),

Structure (SMILES),"activity change, negative = growth inhibition",Potency
COc1ccccc1C1C(C(=O)N2CCCCC2)=C(C)Nc2nc3ccccc3n21 (stereo not drawn),2.64% (inactive),
CCC(C)(C)NC(=O)CN(C(=O)CCC(=O)Nc1cc(C)ccn1)c1ccc2c(c1)OCCO2,-8.85% (inactive),
O=C(/C=C/[C@H]1O[C@@H](n2cnc3c(NC(=O)c4ccccc4)ncnc32)[C@H](O)[C@@H]1O)NCc1ccccc1,-11.2% (inactive),
CCn1c(CC(=O)Nc2ccccc2C)nnc1SCC(=O)NC1=NCCS1,-27% (inactive),
O=C(c1cc(-c2cccs2)on1)N1CCCCC1,-7.2% (inactive),
CCOc1cccc(NC(=O)C2CCCN(S(=O)(=O)c3ccc(OC)cc3)C2)c1 (stereo not drawn),,23.1 µM (active)
COc1ccc(CNc2nc(NCc3ccc(OC)cc3)c3ncn(C4CCCC4)c3n2)cc1,,2.31 µM (active)
COc1cc(CCC(=O)Nc2ccncc2Cl)cc(OC)c1OC,-14.5% (inactive),
Nc1cc(N2CCCCCC2)c2nonc2c1[N+](=O)[O-],-25.5% (inactive),
COc1cccc(OC)c1C(=O)NC(=S)NCc1ccco1,-16.1% (inactive),
CCOc1ccc(S(=O)(=O)N(CC(=O)O)c2ccccc2)cc1,2.09% (inactive),
Cc1ccc(CC2S/C(=C(/C#N)C(=O)N3CCOCC3)N(c3ccccc3)C2=O)cc1 (stereo not drawn),-17.2% (inactive),
CCOC(=O)c1cc(-c2ccc(F)cc2)n(CC(=O)NCc2ccccn2)c1C,-1.43% (inactive),
Cc1nc2ccccc2c(-c2ccccc2)c1C(=O)c1ccccc1,-15.8% (inactive),
CCCCCc1ccc(-c2ccc(C(=O)O)cc2)nc1,-3.48% (inactive),
O=C1[C@@H](c2ccccc2)[C@@H](c2ccccc2)N1c1cccnc1,,8.2 µM (active)
COc1ccc(NC(=O)Cn2c(=O)cc(C)c3c(C)nn(-c4cccc(Cl)c4C)c32)cc1OC,-28.5% (inactive),
Cc1ccc(-n2ncc3c(=O)[nH]cnc32)c(C)c1,-1.23% (inactive),
O=C(Nc1ccccc1C(F)(F)F)c1nc(S(=O)(=O)Cc2ccccc2F)ncc1Cl,,0.708 µM (active)
CC(C)c1ccc(OCC(O)CN2CCN(c3ccccn3)CC2)cc1 (stereo not drawn),,10.3 µM (active)
Cc1ccc(Nc2cc(=O)n(C3CCCCC3)c(=O)[nH]2)cc1C,0.456% (inactive),
CC1(C)Cc2ccccc2-c2c[nH]c(=O)n21,-10.5% (inactive),
CCOC(=O)C1CCN(C(=O)C2CCCN(S(=O)(=O)c3ccc(OC)c(Cl)c3)C2)CC1 (stereo not drawn),,11.6 µM (active)
Cc1ccc(NC(=S)NC(=O)/C=C/c2ccc(Cl)cc2)cc1,-25.3% (inactive),
Cn1cnc2c1c(=O)n(Cc1ccccc1C#N)c(=O)n2C,14.5% (inactive),
